Test in all cases: PBM binding z-score (relative to random genomic background probes); higher = stronger binding; sequences stand for … in GC…GCGATTGACAGCGTAGAATGAAGG
Assay [1] concerns FXR:RXRa (NR concentration 270 nM, RXRa partner concentration 90 nM). An outline of the steps: (§1)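 Regression normalization was applied to scanned fluorescence from custom Agilent 4×180K protein-binding microarrays. Before scanning, arrays were incubated 1 h with ligand-free nuclear receptor dimers, and binding was detected with antibodies against each partner (one per run). Binding z-scores use the random background probes as reference.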

Assay [2] has as its system LXRa:RXRa (NR concentration 270 nM, RXRa partner concentration 90 nM). A digest of the protocol: as §1
Assay [3] has as its system LXRa homodimer (NR concentration 270 nM). An outline of the steps: as §1
The test system of assay [4] is LXRb:RXRa (NR concentration 270 nM, RXRa partner concentration 90 nM). A digest of the protocol: as §1
In assay [5] the test system is LXRb homodimer (NR concentration 270 nM). A digest of the protocol:
as §1

The subject of assay [6] is PPARa:RXRa (NR concentration 270 nM, RXRa partner concentration 90 nM). A digest of the protocol: as §1
The test system of assay [7] is PPARg:RXRa (NR concentration 180 nM, RXRa partner concentration 90 nM). An outline of the steps: as §1
Assay [8] concerns PPARg:RXRa 270nM:90nM, anti-RXR (NR concentration 270 nM, RXRa partner concentration 90 nM). A digest of the protocol: as §1
Assay [9] concerns PPARg:RXRa 30nM:10nM, anti-RXR (NR concentration 30 nM, RXRa partner concentration 10 nM). A digest of the protocol:
as §1

Assay [10] concerns PPARg:RXRa 90nM:30nM, anti-RXR (NR concentration 90 nM, RXRa partner concentration 30 nM). A digest of the protocol: as §1

Take TTACCAAGGGGAGCTGAGGTCGTTGATCCAACTC: the PBM binding z-score in assay [1] was 1.8; in [2], 0.173; in assay [3] it was -0.107; in [4], 0.623; in assay [5], -0.398; in assay [6], 0.818. The PBM binding z-score in [7] was -0.207; in assay [8] it was 0.37; in [9], 0.187; in assay [10] it was -0.00393.

On to GCTTGTACATCAAGGTTAAGAAAGACTAAGCTAA, for which the PBM binding z-score in [1] is 0.247; in assay [2] it was 0.691; in assay [3], -0.229; in [4], 0.559; in [5], -0.133; in assay [6], 0.96. Also, the PBM binding z-score in assay [7] is 0.118; in [8], 0.299; in assay [9], -0.184; in assay [10], 0.084.

Take CGAACTAGGACATTGACAGGACAGTGAATAGTAA: the PBM binding z-score is -0.0957 in [1]; -0.0769 in assay [2]; 0.0961 in assay [3]; -0.38 in assay [4]; -0.79 in assay [5]; 0.451 in [6]. For the same sequence, the PBM binding z-score worked out at 0.933 in assay [7], 0.247 in assay [8], 0.384 in assay [9] and 0.344 in assay [10].

As for TCTTCTAGATCAGCAGGTTAAGAAAGCTGGCCAA, the PBM binding z-score is 0.108 in assay [1]; 0.0628 in [2]; -0.37 in assay [3]; 0.225 in assay [4]; 0.0387 in assay [5]; 0.759 in assay [6]. Further, the PBM binding z-score was -0.499 in [7], 1.53 in assay [8], 2.84 in assay [9] and 2.08 in assay [10].

For the sequence GCTAGTTGGTCAGTAAAAAGTCACACACCGGTCG, the PBM binding z-score in [1] was 0.351; in [2] it was 0.195; in [3], 0.138; in [4], -0.0134; in [5], -0.0534; in [6], 0.217. Besides, the PBM binding z-score in assay [7] turned out to be 0.434; in assay [8], 0.856; in [9], 0.159; in [10] it was 0.726.

On to CCTTACGGGTCAAGGTCATAGCACGGGTGGTACG, for which the PBM binding z-score in assay [1] worked out at 6.75; in assay [2], 5.29; in assay [3] it was 1.9; in assay [4] it was 4.12; in [5], 0.624; in [6] it was 5.78. In addition, the PBM binding z-score was 6.03 in assay [7], 5.86 in [8], 2.53 in [9] and 4.68 in assay [10].

Take CGAACTAGGTGATCCAGGACAGTGAATACATTGA: the PBM binding z-score is -0.144 in assay [1]; -0.403 in assay [2]; -0.0294 in assay [3]; -0.189 in [4]; -0.452 in assay [5]; 1.76 in assay [6]. In addition, the PBM binding z-score in [7] is 2.3; in assay [8], 1.72; in assay [9], 0.625; in assay [10], 1.09.

In the case of ACTAGCAGGCCAAGGGTCACTCTAGATTAGTCCG, the PBM binding z-score in assay [1] is 1.88; in [2], 3.2; in assay [3] it was 0.239; in assay [4], 2.54; in [5], -0.423; in assay [6], 4.44. In addition, the PBM binding z-score in assay [7] is 7.53; in assay [8], 7.29; in assay [9], 6.21; in assay [10] it was 7.97.

As for TCTGCTAGGTCAGTTGCTCAGCTAACGAGCTGCC, the PBM binding z-score is 0.259 in [1]; 0.241 in assay [2]; -0.836 in assay [3]; -0.204 in [4]; -0.131 in assay [5]; 0.67 in assay [6]. The PBM binding z-score in assay [7] is -0.489; in assay [8], 1.14; in assay [9] it was 0.796; in [10] it was 1.19.

ATCTCTAGGTATCAAGTTCAGTGAAAGAGAGGAC: the PBM binding z-score was found to be 0.749 in assay [1]; 0.772 in assay [2]; 0.719 in assay [3]; 0.674 in assay [4]; 1.24 in [5]; 0.806 in assay [6]. For the same sequence, the PBM binding z-score came to 0.577 in assay [7], 1.44 in assay [8], 0.214 in assay [9] and 1.15 in [10].

As to TCAAGCAGGCCAGAGGGTCACTCAAGAGGTACGG, the PBM binding z-score is 1.15 in assay [1]; 0.997 in assay [2]; -0.238 in [3]; 1.22 in [4]; -1 in [5]; 2.59 in [6]. In addition, the PBM binding z-score in assay [7] was found to be 1.67; in assay [8], 2.69; in assay [9], 2.51; in assay [10], 2.67.

The record behind these values is the supplement of paper PMC6555819.
